This is a sample that favours compounds with a hit; in the whole collection about 1.6% have one here.
CCHF vOTU inh = blocks the CCHF virus ovarian tumor domain protease. CCHFV vOTU protease, Pep-AMC fluorescence. 370,000 tested, 0.55% active. inhibition, % at 11.5 µM. AID 651958; in the data active = inhibition above about 30%; also: 0% = vehicle wells with enzyme and 100% = no enzyme wells
BJeLR viability = kills HRASV12-expressing BJeLR cells; BJeLR (HRASV12) viability, CellTiter-Glo ATP luminescence, 48 h; inhibition, % (no concentration beside the values); 300,000 tested, 0.17% active; AID 1554; in the data active = inhibition above about 50%; inconclusive = no clear call, values can overlap the other calls
ugtP null kill = kills S. aureus RN4220 lacking UgtP; growth inhibition, % (no concentration beside the values); 330,000 tested, 0.54% active; S. aureus RN4220 ugtP deletion, OD600 growth, 16 h; AID 1259309; in the data active = growth inhibition above about 68%;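 also: plate controls were untreated wells for no effect and antibiotic for full effect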
PfHsp40 yeast = rescue of PfHsp40-mediated yeast toxicity; 340,000 tested, 0.68% active; growth rescue, % at 12.5 µM; S. cerevisiae expressing PfHsp40, growth rescue, ATP luminescence; in the data active = growth rescue above about 28%, passing the limit was not always enough; inconclusive = no clear call, values can overlap the other calls;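 also: yeast W303a lacking pdr1 and pdr3 grown in galactose medium; growth measured after three days at 30 °C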
RN4220 kill = kills Staphylococcus aureus RN4220; S. aureus RN4220 growth, OD600, 16 h; 330,000 tested, 0.33% active; AID 1259311; inhibition, % (test concentration not listed); in the data active = inhibition above about 85%;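 also: plate controls were untreated cells for no effect and reference antibiotic for full effect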
Starred values were filed as active, the others as inactive.

Results for COC(=O)C1NC(C(NC(=O)COc2ccccc2)C(=O)NC2CC2)SC1(C)C (stereo not drawn) ?
ugtP null kill: 2; RN4220 kill: 2

Results for CCOc1cc(/C=N/N=C2/NC(=O)C(CC(=O)O)S2)ccc1OCc1ccc(Cl)cc1 (stereo not drawn) ?
CCHF vOTU inh: 15; BJeLR viability: -1; PfHsp40 yeast: 0

How did Cc1ccc(NC(=S)Nc2cccc3cnccc23)cc1C do in these assays?
CCHF vOTU inh: 4; BJeLR viability: 6; ugtP null kill: -4; PfHsp40 yeast: 377*; RN4220 kill: -2

Results for c1ccc(CCC2CCC(CCc3ccccc3)N2)cc1 (stereo not drawn) ?
ugtP null kill: 3; RN4220 kill: 5

How did CCc1ccc(NC(=O)CSc2ccccn2)cc1 do in these assays?
CCHF vOTU inh: 10; BJeLR viability: 5; ugtP null kill: 18; PfHsp40 yeast: 62*; RN4220 kill: 4

What do the screens show for `COc1ccccc1-[n+]1c(C)cc(/C=C2\Sc3ccccc3N2C)cc1C`?
CCHF vOTU inh: 8; BJeLR viability: 73*; ugtP null kill: 100*; PfHsp40 yeast: -1; RN4220 kill: 100*

Results for CCCNC1=C(C)C(=O)C2=C(C1=O)C(COC(N)=O)[C@]1(OC)C3NC3CN21 (stereo partly drawn) ?
CCHF vOTU inh: -6; BJeLR viability: 14; ugtP null kill: 97*; PfHsp40 yeast: 2; RN4220 kill: 99*

What do the screens show for `O=C(Nc1cc(S(=O)(=O)N2CCOCC2)ccc1Cl)C(=O)c1c(-c2ccccc2)cc2ccccn12`?
CCHF vOTU inh: 3; BJeLR viability: 1; ugtP null kill: -10; PfHsp40 yeast: 66*; RN4220 kill: 10

Results for CC1=[N+](C)c2c(ccc3cccnc23)C1(C)C ?
CCHF vOTU inh: 31*; ugtP null kill: 10; PfHsp40 yeast: 20; RN4220 kill: -3

What do the screens show for `COc1ccccc1C=NNc1nccnc1Cl`?
ugtP null kill: -8; RN4220 kill: 3

How did N=c1c2c(-c3ccccc3)c(-c3ccccc3)n(Cc3ccco3)c2ncn1CCO do in these assays?
CCHF vOTU inh: 5; BJeLR viability: -5; ugtP null kill: 85*; PfHsp40 yeast: 0; RN4220 kill: 0

What do the screens show for `CN(C)C(=O)Oc1c(Cl)cc(Cl)c2cccnc12`?
CCHF vOTU inh: 15; BJeLR viability: -13; ugtP null kill: 6; PfHsp40 yeast: -1; RN4220 kill: 5

How did O=C(Nc1nc2c(Cl)cccc2s1)c1ccc([N+](=O)[O-])o1 do in these assays?
CCHF vOTU inh: 6; BJeLR viability: -7; ugtP null kill: 100*; PfHsp40 yeast: 2; RN4220 kill: 100*

How did COC(=O)c1ccc(C2C(C(=O)c3cc4ccccc4o3)=C(O)C(=O)N2c2cc(C)on2)cc1 (stereo not drawn) do in these assays?
CCHF vOTU inh: 5; BJeLR viability: 1; PfHsp40 yeast: 2

Results for Cc1ccc(C(C)C)c(OCc2ccc(C(=O)N/N=C/c3cccc(O)c3O)cc2)c1 ?
CCHF vOTU inh: 17; BJeLR viability: 74*; PfHsp40 yeast: 0

What do the screens show for `CCOC(=O)C1C2COc3ccccc3C2N2C(=O)CNC(=O)[C@@]12C` (stereo partly drawn)?
ugtP null kill: -1; RN4220 kill: 4

What do the screens show for `CC1CCN(S(=O)(=O)c2ccc3c(c2)C(=NO)c2cc(S(=O)(=O)N4CCC(C)CC4)ccc2-3)CC1`?
CCHF vOTU inh: 6; ugtP null kill: -29; PfHsp40 yeast: 0; RN4220 kill: -25

Results for O=C(O)CCCN1C(=O)/C(=C/c2cn(-c3ccccc3)nc2-c2cccs2)SC1=S ?
CCHF vOTU inh: 13; BJeLR viability: 7; ugtP null kill: 83*; PfHsp40 yeast: -1; RN4220 kill: 50

What do the screens show for `CCc1nc2ccc(C(=O)NCCc3ccco3)cc2nc1CC`?
BJeLR viability: -8; ugtP null kill: 3; PfHsp40 yeast: -1; RN4220 kill: 7

How did Cc1cccc(N2C(=O)N3C(c4ccc(Br)cc4)C4C(=O)N(C(C)(C)C)C(=O)C4[C@]3(Cc3ccc(Cl)cc3)C2=O)c1 (stereo partly drawn) do in these assays?
ugtP null kill: 3; RN4220 kill: 5

What do the screens show for `CNc1ccc(C=C2C=Cc3ccccc32)cc1`?
CCHF vOTU inh: 21; ugtP null kill: 77; PfHsp40 yeast: 172*; RN4220 kill: 20

Results for COc1ccc2oc(=O)c(-c3csc(Nc4cccc(O)c4)n3)cc2c1 ?
CCHF vOTU inh: 10; BJeLR viability: -10; ugtP null kill: 18; PfHsp40 yeast: 449*; RN4220 kill: 36

How did Cc1ccc(S(=O)(=O)N2C(c3ccc(Cl)cc3)CC=C(C(=O)O)C2c2ccc(F)cc2)cc1 (stereo not drawn) do in these assays?
ugtP null kill: 93*; RN4220 kill: 19

How did COc1ccc(C=NNC(=O)c2cccc([N+](=O)[O-])c2)cc1OS(=O)(=O)c1ccccc1 do in these assays?
ugtP null kill: -10; RN4220 kill: 0

Results for COC(=O)Nc1ccc([N+](=O)[O-])cc1OC ?
CCHF vOTU inh: 9; BJeLR viability: -4; ugtP null kill: 3; PfHsp40 yeast: 0; RN4220 kill: 3

How did Cc1ccc(COc2ccc(Br)cc2/C=N/O)cc1 do in these assays?
CCHF vOTU inh: 10; BJeLR viability: 2; PfHsp40 yeast: 450*

What do the screens show for `CCn1nnnc1NCc1ccc(SC)cc1`?
CCHF vOTU inh: 6; BJeLR viability: 2; ugtP null kill: 14; PfHsp40 yeast: 39*; RN4220 kill: 4

Results for Cc1ccc(C(=O)c2cc([N+](=O)[O-])ccc2N2CCCCC2)c(C)c1 ?
CCHF vOTU inh: -3; BJeLR viability: 55*; ugtP null kill: 39; PfHsp40 yeast: 0; RN4220 kill: -5

Results for ON=C(COc1ccccc1O)c1ccccc1 ?
ugtP null kill: -6; RN4220 kill: 8

What do the screens show for `Cc1cc(C)c(S(=O)(=O)/N=C2/C=C(Sc3ncn[nH]3)C(=O)c3ccccc32)cc1C`?
CCHF vOTU inh: 118*; PfHsp40 yeast: 2

Results for C[n+]1c2n(c3ccccc31)N=C(c1ccc(-c3ccccc3)cc1)CS2 ?
CCHF vOTU inh: 4; BJeLR viability: 1; ugtP null kill: 101*; PfHsp40 yeast: 0; RN4220 kill: 100*

What do the screens show for `CCOC(=O)Nc1sc2c(c1C(=O)OCC)CCC2`?
CCHF vOTU inh: 4; BJeLR viability: -4; ugtP null kill: 61; PfHsp40 yeast: 0; RN4220 kill: -1

Results for Cc1c(N2C(=O)c3ccccc3C2(O)c2ccccc2)c(=O)n(-c2ccccc2)n1C (stereo not drawn) ?
CCHF vOTU inh: -9; BJeLR viability: 1; ugtP null kill: 5; PfHsp40 yeast: -1; RN4220 kill: 6

What do the screens show for `COc1cccc(C=NNc2ncc(C(F)(F)F)cc2Cl)c1O`?
ugtP null kill: 99*; RN4220 kill: 100*

Results for O/N=C/c1cc(Br)ccc1OCc1ccc(F)cc1 ?
CCHF vOTU inh: 19; BJeLR viability: -1; PfHsp40 yeast: 0

What do the screens show for `CC(=NNC(=O)CNC(=O)COc1cccc(C)c1)c1ccco1`?
ugtP null kill: 2; RN4220 kill: 2

Bioassay records: PubChem BioAssay, several laboratories
